Screening data (PubChem)
FMDV inh = High Throughput Screening for Foot and Mouth Disease Virus Antivirals. AID 1159524, 2015. 410,000 tested, 1.2% active. FMDV antiviral cell-based qHTS. Potency, µM (series often up to 57.9 µM), inactives show at the top dose activity change, negative = inhibition, usual class: inhibitors; calls by dose curve; tested in HEK293T cells; note: read-out not given here; nearly all actives have a fitted effect of over 45% in size
TbPYK inhibitor = qHTS of Trypanosoma Brucei Inhibitors. AID 624173, 2012. TbPYK enzyme, Kinase-Glo Plus ATP luminescence, 45 min. Potency, µM (doses to about 76.8 µM), for the others: at the highest dose activity, negative = inhibition, usual class: inhibitors. 410,000 tested, 0.12% active; note: nearly all actives have a fitted effect of over 50% in size
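Quantitative HTS: titrated library compounds versus trypanosomal pyruvate kinase in TEA buffer (pH 7.2) containing KCl, MgCl2, BSA and Tween-20. Reactions were initiated with ADP, 130 uM final. Kinase-Glo Plus luminescence was read after 45 min at RT.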
Sm TGR inh = qHTS Assay for the Inhibitors of Schistosoma Mansoni Peroxiredoxins; Schistosoma mansoni thioredoxin glutathione reductase (TGR), Q962Y6; 360,000 tested, 3% active; Potency, µM (titrated, usually from 114 µM), inactives show at the top dose activity change, negative = inhibition, usual class: inhibitors; purified TGR, DTNB reduction, TNB absorbance 405 nm; note: nearly all actives have a fitted effect of over 60% in size
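First, TGR (20 nM dispensed) and NADPH were mixed with compound. Second, a 15 min room-temperature incubation followed. Third, further NADPH and then DTNB were added to start the reaction. Finally, TNB absorbance was monitored kinetically.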
RE007 growth inh = qHTS Assay for Inhibitors of the HIV-1 protein Vpr | 360,000 tested, 0.21% active | Potency, µM (doses to about 92.2 µM), for the others: at the highest dose activity change, negative = less growth, usual class: inhibitors | S. pombe RE007 Vpr strain, BacTiter-Glo ATP luminescence, 24 h; active = well fitted falling curve with a large enough effect; inconclusive = small, poorly fitted or top-dose-only effect; inactive = no such curve, though single readings can be large or run the other way; note: nearly all actives have a fitted effect of over 50% in size
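Fission yeast strain RE007, carrying one chromosomally integrated HIV-1 vpr copy, was seeded at OD 0.01 in PMG+AL medium with 23 nL pinned compound. After 24 h at 30 °C and 99% humidity, viability was read by BacTiter-Glo luminescence.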
* hit, by the source's call; ? = inconclusive; nt = no result given; [ ] = dose if it differs, or a comment. An excerpt weighted towards active compounds, which were near 3.7% of everything screened. Unless noted, calls come from the whole dose curve; as a rule, active = well fitted curve in the direction sought with a large enough effect; inconclusive = small, poorly fitted or top-dose-only effect, or another doubt; inactive = no such curve, though single readings can be large; an effect the other way counts as inactive or inconclusive. % is set by controls: 0 for no effect and ±100 for the full control effect; potency is the fitted concentration of half-maximal effect.

SMILES	FMDV inh	TbPYK inhibitor	Sm TGR inh	RE007 growth inh
Cc1cc(-c2ccnc(-n3ncc(C(=O)NCC4COCCO4)c3C)n2)c(C)s1 (configuration not stated)	38.4%	nt	nt	nt
COc1ccc2nc3oc(C(=O)N4CCN(c5cc(C)ccc5C)CC4)cc3cc2c1	-4.0%	7.8%	89.1µM*	nt
CC(=O)c1ccc(S(=O)(=O)N2CCN(C(C)=O)CC2)cc1	-0.9%	2.5%	-0.5%	-11.1%
CN(C)c1ccc(CN2CCc3nc(N4CCN(c5ccccn5)CC4)ncc3C2)cc1	7.94µM*	-3.0%	-26.9%	nt
NC(=O)C1(N2CCCCC2)CCN(C(=O)Nc2ccc(Cl)c(Cl)c2)CC1	-20.3%	-1.5%	2.0%	nt
Cc1cc2oc3c(c(=O)c2cc1C)C(c1ccc(F)cc1)N(CCCN1CCOCC1)C3=O (configuration not stated)	-0.3%	0.1%	-35.4%	3.6%
COCc1oc2ccc(NS(=O)(=O)c3ccc(C)cc3)cc2c1C(=O)OC	65.2%	0.0%	-3.1%	nt
COc1cc(C)c(CN2C[C@H](Sc3nc4ccccc4[nH]3)C[C@H]2C(=O)N(C)C)cc1C	-12.4%	nt	nt	nt
Cc1cccc(C(=O)NCC(c2cccs2)S(=O)(=O)c2cccs2)c1 (configuration not stated)	0.0%	2.4%	?	nt
CCOc1ccc(N2C(=O)CC(Sc3nc4ccc(OCC)cc4s3)C2=O)cc1 (configuration not stated)	10.8%	-10.0%	nt	-9.8%
CC(=O)c1ccc(S(=O)(=O)N2CCCC2)cc1	91.9%	-9.0%	44.7µM*	12.9%
CCN1C(=O)/C(=C\c2ccc(-c3ccc([N+](=O)[O-])cc3OC)o2)SC1=Nc1cccc(C(=O)O)c1	-8.7%	-3.8%	35.5µM*	-12.0%
O=C(/C=C/c1ccccc1Cl)c1cccnc1	14.1µM*	-22.5%	12.6µM*	?
Cn1c(-c2cccc(F)c2)nc2c1c(=O)[nH]c(=O)n2Cc1ccccc1	1.5%	5.6%	-15.3%	-6.8%
CC1(C)CC(=O)C(C=NCCN2CCN(C(=O)C34CC5CC(CC(C5)C3)C4)CC2)=C(O)C1	-20.1%	2.1%	25.1µM*	4.3%
COc1ccc(-c2cc(C(F)(F)F)nc(SCC(=O)N3CCOCC3)n2)cc1OC	-25.0%	-5.3%	3.8%	12.5%
CC1(C)CC(=O)c2cc(C(=O)Nc3ccc(Cl)cc3)c(=O)[nH]c2C1	76.9%	-2.7%	-1.5%	nt
O=S(=O)(O)OCC1OC(OC2(COS(=O)(=O)O)OC(COS(=O)(=O)O)C(OS(=O)(=O)O)C2OS(=O)(=O)O)C(OS(=O)(=O)O)C(OS(=O)(=O)O)C1OS(=O)(=O)O (configuration not stated)	nt	0.0%	nt	nt
Cc1c(N=Nc2ccc(O)cc2)c(=O)n(-c2ccccc2)n1C	1.1%	1.5%	-1.0%	9.8%
Cc1cccc(NC(=O)CN2c3ccccc3S(=O)(=O)c3ccccc32)c1C	-15.5%	4.0%	-13.0%	nt
CCOC(=O)c1ccc(N2C(=O)CC(Sc3nc(C)cc(C)n3)C2=O)cc1 (configuration not stated)	17.3%	-0.9%	-18.6%	7.2%
COc1ccc(C2c3c(oc4ccccc4c3=O)C(=O)N2CCCN2CCOCC2)cc1 (configuration not stated)	23.4%	nt	nt	13.2%[3.69 µM]
CC(C)Cn1c([N+](=O)[O-])nc2c1c(=O)[nH]c(=O)n2C	28.2µM*	0.1%	22.4µM*	2.3%
C/C(=N/NS(=O)(=O)c1ccc(C(C)C)cc1)c1ccncc1	20.0%	-4.9%	10.9%	11.2%
CCOc1ccc(CC(=O)NC2CC(=O)N(c3cccc(F)c3)C2)cc1 (configuration not stated)	-5.3%	-1.7%	9.7%	nt
SMILES	FMDV inh	TbPYK inhibitor	Sm TGR inh	RE007 growth inh
COc1ccc(C(=O)Sc2nncc3ccccc23)cc1	-6.9%	-12.4%	20µM*	-18.4%
Cc1ccc(NCN2C(=O)C3C4C=CC(C4)C3C2=O)cc1 (configuration not stated)	2.3%	?	0.0%	-0.9%
CN1CCN(C(=O)C2=C[C@@H](c3ccc(C(F)(F)F)cc3)C[C@@H](OCCCCO)O2)CC1	-8.0%	0.3%	44.7µM*	2.7%
CCOC(=O)c1cc(C)sc1/N=C/C1C(=O)NC(=S)NC1=O	-19.1%	-29.3%	4.47µM*	1.0%
COc1ccccc1-c1cc(C(F)(F)F)nc(S(=O)(=O)CCCC(=O)Nc2cc(OC)c(OC)c(OC)c2)n1	19.0%	-3.0%	?	nt
COc1ccc(-c2ccc(C(c3c(C)[nH][nH]c3=O)c3c(C)[nH][nH]c3=O)o2)c([N+](=O)[O-])c1	nt	-6.9%	28.2µM*	-8.6%
O=C(NCc1ccccc1)C(=O)NCC(c1ccco1)S(=O)(=O)c1cccs1 (configuration not stated)	-4.2%	-4.5%	?	nt
CCCCCC(=O)N(O)C1CC(=O)N(c2ccccc2)C1=O (configuration not stated)	-19.4%	-14.9%	?	10µM*
CN(Cc1ccccc1)C1CC(=O)N(c2ccc(C(=O)O)cc2)C1=O (configuration not stated)	-19.7%	8.4%	20µM*	0.7%
CCOc1ccc(NC(=O)c2oc3ccccc3c2NC(=O)C(C)Oc2ccccc2)cc1 (configuration not stated)	-7.4%	-8.1%	-5.9%	nt
COc1ccc(N2C(=O)CC(Sc3nc4ccccc4s3)C2=O)cc1OC (configuration not stated)	7.6%	-17.6%	8.91µM*	-24.7%
Cn1c(=O)[nH]c(=O)c2c1nc(Br)n2CCC(=O)c1ccccc1	0.0%	-2.9%	12.6µM*	-11.2%
Cc1nnc(SCc2nc3sc4c(c3c(=O)[nH]2)CCCC4)n(N)c1=O	-21.0%	-8.0%	14.1µM*	-7.6%
NC(=O)c1ccsc1NC(=O)CCS(=O)(=O)c1ccccc1	1.1%	5.7%	12.4%	-8.9%
COc1ccc(NC(C)=[N+](C)CCNS(=O)(=O)c2ccc(Cl)cc2)cc1	-3.5%	?	35.5µM*	-3.9%
COCC(=O)Nc1cc(C(=O)N2CCc3c([nH]c4ccccc34)C2)cc2nc(-c3ccccc3)n(C)c12	-14.4%	nt	nt	nt
C#CCNC(=O)C1=C[C@@H](c2ccc(C(F)(F)F)cc2)C[C@@H](OCCCCO)O1	0.0%	1.8%	22.4µM*	7.1%
COc1ccc2cc3cc(C(=O)N4CCN(Cc5ccc6c(c5)OCO6)CC4)oc3nc2c1	22.4µM*	-6.2%	0.6%	-10.6%
COc1ccccc1-c1cc(C(F)(F)F)nc(S(=O)(=O)CCCC(=O)O)n1	25.1µM*	-3.5%	?	-4.9%
CC(C)NC(=O)c1cn(C2CCC(NC(=O)C(C)(C)C)CC2)nn1 (configuration not stated)	-2.4%	nt	nt	nt
